Laboratory results: PubChem BioAssay AID488890 (Southern Research Specialized Biocontainment Screening …, 2010)
Among all 320,000 compounds or so, about 1,300 (0.41%) were called active. Another 3% or so got no clear call; they are omitted. How the calls were made is not given here. Only a sample is shown. Results with a measured potency or affinity are listed apart.

Test: growth inhibition of non-replicating M. tuberculosis (AID 488890);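 further: plate controls were DMSO cells for no effect and high antibiotic wells for full effect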
Conditions: Mycobacterium tuberculosis non-replicating, at 25 µM, stronger effect = higher value

| SMILES | inhibition [%] |
| --- | --- |
| CCCN(CC(=O)Nc1ccccc1C)C(=O)c1ccc(C(=O)c2ccccc2)cc1 | 18.4 |
| COc1ccc(C(=O)N2CCNC(=O)C2CC(=O)Nc2cc(Cl)ccc2OC)cc1 (configuration not stated) | 0.76 |
| O=C(Cc1ccc(-n2cccc2)cc1)NC1CCCCCC1 | 19.9 |
| CCOC(=O)COc1ccccc1/C=N/O | 15 |
| CCOC(=O)Cn1cc(/C=C/[N+](=O)[O-])c2ccccc21 | 72.6 |
| CCC(=O)Nc1cccc(NC(=O)c2ccc(Br)cc2)c1 | 1.37 |
| COC(=O)c1cn(NC(=O)c2ccncc2)c(=O)c2ccccc12 | 14.3 |
| COC(=O)c1cn(NC(=O)c2cccnc2)c(=O)c2ccccc12 | -6.97 |
| CCCCCCCCCCC(=O)NNC(=O)c1c(O)c2ccccc2n(CC)c1=O | -9.98 |
| COc1cc(C(=O)NCc2ccc(F)cc2)cc(Cl)c1OC | -11.2 |
| CCCCn1c(N)c(N(CCOC)C(=O)CCNC(=O)c2ccc(Cl)cc2)c(=O)[nH]c1=O | -12.2 |
| O=C(NCCCNC(=O)c1cccs1)c1cccs1 | -16.1 |
| O=C(NCc1cccs1)C1CCCCC1 | 54 |
| O=C(NCCCCNC(=O)c1cccs1)c1cccs1 | -0.35 |
| O=C(CC1CCCCC1)NCc1ccc(Cl)cc1 | 11 |
| O=C(NCc1cccs1)C12CC3CC(CC(C3)C1)C2 | 26.9 |
| O=C(NCc1cccs1)C1CC1 | -9.67 |
| O=C(CCCCC(=O)NCc1cccs1)NCc1cccs1 | 1.23 |
| O=C(CC1CCCCC1)NCc1ccccc1Cl | 33 |
| COc1ccc(C(CNC(=O)c2ccccc2SC)N(C)C)cc1 (configuration not stated) | -4.14 |
| CCCCN(C(=O)CSc1nnc(-c2ccccc2)n1C)c1c(N)n(Cc2ccccc2)c(=O)[nH]c1=O | 8.96 |
| Cc1nc2sc(C)c(C)c2c(=O)[nH]1 | 3.35 |
| COc1cc(CN2CCNCC2)cc(OC)c1OC | -14.6 |
| COC(=O)c1ccc(NC(=O)COc2ccc(S(=O)(=O)NC(C)(C)C)cc2)cc1 | -11.9 |

| SMILES | inhibition [%] |
| --- | --- |
| CC(NC(=O)CN1C(=O)NC2(CCc3ccccc32)C1=O)c1ccccc1 (configuration not stated) | 15.4 |
| CNNC(=S)Nc1ccc(Cl)cc1 | -0.3 |
| Cc1nnc(NC(=O)CSc2n[nH]c(-c3ccccc3C)n2)s1 | 5.17 |
| CC(=O)Nc1cccc(NC(=O)c2ccc(Br)cc2)c1 | -8.54 |
| CC(=O)/C(=N/Nc1ccccc1C)N1CCOCC1 | 9.51 |
| O=C(CCC1CCCCC1)NCc1ccncc1 | 29 |
| O=C(O)CCC(=O)Nc1ccc(Br)cn1 | -12.1 |
| O=C(CCC1CCCC1)Nc1ccc([N+](=O)[O-])cn1 | 67.7 |
| O=C(CC1CCCCC1)NCc1ccc(F)cc1 | 55.7 |
| O=C(CC1CCCCC1)NCc1ccccn1 | 69.6 |
| O=C(CCC1CCCCC1)NCc1ccccn1 | 79.4 |
| O=C(CN1C(=O)NC2(CCCc3ccccc32)C1=O)N1CCCCC1 (configuration not stated) | 6.72 |
| Nc1ccc(Br)cc1C(=O)c1ccccc1 | 53.2 |
| CCN(CC(=O)Nc1c(F)cccc1F)C(=O)CCCc1c[nH]c2ccccc12 | -0.99 |
| CCOC(=O)c1cc(-c2ccccc2)n(CC2CC(c3ccc(OC)cc3)=NO2)n1 (configuration not stated) | 0.81 |
| COc1cc(C(=O)OCC2CC(c3ccccc3)=NO2)cc(OC)c1OC (configuration not stated) | 3.53 |
| CC(=O)c1cc(NC(=O)c2ccccc2)c(=O)oc1C | 54.9 |
| Cc1oc(=O)c(NC(=O)c2ccccc2)cc1C(N)=O | -8.22 |
| N/C(=N\OC(=O)c1ccc2ccccc2c1)c1ccccn1 | 15.8 |
| COc1cccc(NC(=O)C(C)N2C(=O)c3ccccc3S2(=O)=O)c1 (configuration not stated) | -2.17 |
| COc1ccc(-c2c([C@H]3[C@H]4C=CC[C@@H](C)[C@@H]4C(=O)N3Cc3ccccc3)ccc3ccccc23)cc1OC | 60.8 |
| COc1ccc(/C=N/Nc2cc(C)nc(N3CCOCC3)n2)cc1 | -21.2 |
| COc1ccc(/C=N/Nc2cc(C)nc(N)n2)cc1 | 27.6 |
| Cc1ccc(/C=N/Nc2cc(C)nc(N3CCOCC3)n2)cc1 | 5.46 |

| SMILES | inhibition [%] |
| --- | --- |
| Cc1cc(N/N=C/c2ccc(F)cc2)nc(NCc2ccccc2)n1 | 60.8 |
| O=C(O)CC(NC(=O)c1cccc(F)c1)c1ccc(OC2CCCC2)cc1 (configuration not stated) | -8.15 |
| CCCCC(=O)Nc1ccc(C(=O)c2ccccc2)cc1 | -5.55 |
| CCn1cc(CNC(=S)Nc2cccc(Cl)c2C)cn1 | 72.5 |
| C/C=C\C(=O)Nc1cccc(C2=NOC3(C2)C[C@@H](C(N)=O)N(C(=O)C2(C)CC2)C3)c1 (some centres not stated) | 2.93 |
| CC(=O)Nc1ccc(NC(=O)CN(C)S(=O)(=O)c2ccc3nc(C)sc3c2)cc1 | 6.18 |
| CCC(=O)Nc1nc2c(OC)ccc(C)c2s1 | -15 |
| COc1ccc(OC)c2sc(NC(=O)CCSc3ccccc3)nc12 | 14.7 |
| COc1ccc(CNC(=O)C(=O)NCC2OCCN2S(=O)(=O)c2ccc3c(c2)OCCO3)cc1 (configuration not stated) | -1.2 |
| CCOc1ccc(NC(=O)CCNS(=O)(=O)c2ccc3c(c2)CC(C)N3C(C)=O)cc1 (configuration not stated) | -1.02 |
| CCOC(=O)C1CCN(Cc2ccc(OCc3ccccc3)c(OC)c2)CC1 | 6.11 |
| CCN1C(=O)N/C(=C/c2ccc(Sc3ccc(C)cc3)o2)C1=O | 39.1 |
| CC1=CN2C(=N)/C(=C/c3ccc(Sc4ccc(C)cc4)o3)C(=O)N=C2S1 | -10.5 |
| Cc1ccc(N2NC(=O)/C(=C/c3ccc(-c4ccc(Cl)c(C(=O)O)c4)o3)C2=O)cc1 | 26.2 |
| O=C1NN(c2ccccc2)C(=O)/C1=C/c1ccc(-c2ccc(C(=O)O)cc2)o1 | 37.2 |
| CC(C)C(C)NC(=O)COc1ccc(-c2ccccc2)cc1 (configuration not stated) | -4.32 |
| CCN(CC)C(=O)COc1ccc(-c2ccccc2)cc1 | 37.2 |
| CC(NC(=O)COc1ccc(Br)cc1)C1CCCO1 (configuration not stated) | 0.437 |
| COc1ccc(CCC(=O)NC(C)C2CCCO2)cc1 (configuration not stated) | -3.51 |
| CCC(CC)n1[nH]c(=O)c2c(C)cc(C)nc21 | -4.61 |
| CCCc1nc(SCC(=O)NC2CC2)c2c(C)c(C)sc2n1 | 6 |
| CC[C@@]12C(=O)N(c3cccc(Br)c3)C(=O)N1[C@H](c1cccc(C)c1)[C@@H]1C(=O)N(Cc3ccccc3)C(=O)[C@@H]12 | 23.5 |
| O=C(c1ncc[nH]1)c1cccs1 | -0.79 |
| CCOC(=O)C1CCCN(Cc2ccccc2Cl)C1 (configuration not stated) | 21.6 |

| SMILES | inhibition [%] |
| --- | --- |
| CC(NCc1ccc(Cl)cc1)C(O)c1ccccc1 (configuration not stated) | 12.6 |
| CC(NCc1cccc(OCc2ccccc2)c1)C(O)c1ccccc1 (configuration not stated) | 63.5 |
| Cn1c(Cc2ccccc2)nnc1SCc1ccc(C(=O)O)cc1 | -12 |
| COn1c2c(c3c4no[n+]([O-])c4ccc31)CCCC2 | -5.21 |
| CCOC(=O)c1c(C)n(OC)c2ccc3c(no[n+]3[O-])c12 | -0.23 |
| CCCCC(=O)Nc1c2c(nn1-c1cccc(C)c1C)CS(=O)(=O)C2 | -2.3 |
| COc1cc(C(=O)NCc2ccccn2)ccc1OCc1c(C)noc1C | -3.19 |
| C=CCN1C(=O)C2(NC(=O)c3ccccc3N2)c2ccccc21 (configuration not stated) | -5.15 |
| O=C1N(CCCCN2C(=O)C3(OCCO3)c3ccccc32)c2ccccc2C12OCCO2 | 5.68 |
| O=C1N(CCCN2C(=O)C3(OCCO3)c3ccccc32)c2ccccc2C12OCCO2 | 0.91 |
| C=CCN1C(=O)C2(OCCCO2)c2ccccc21 | 11.8 |
| COc1ccccc1C(=O)N1CCN(C2CCN(Cc3ccccc3)CC2)CC1 | -21.9 |
| COc1ccc(OC(C)C(=O)NC(C)c2ccccc2)cc1 (configuration not stated) | -7.62 |
| O=C1CCCC(O)=C1C=Nc1cccc(C(F)(F)F)c1 | -1.35 |
| O=C1CCCC(O)=C1C=Nc1ccc(O)cc1 | 17.3 |
| CC(C)CN(C(=O)COC(=O)c1ccccn1)c1c(N)n(Cc2ccccc2)c(=O)[nH]c1=O | -2.29 |
| CCOC(=O)C1=NN(c2ccccc2)C(c2ccccc2)CC1=O (configuration not stated) | 12.4 |
| C=CCOc1ccc(C2CC(C)=NN2c2ccccc2)cc1 (configuration not stated) | 35.9 |
| Cc1ccc(C)c(S(=O)(=O)N2CCN(C(=O)CCC(=O)NCc3ccc(Cl)cc3)CC2)c1 | 6.7 |
| NC(=O)c1ccc(NC(=O)COC(=O)C2CC(=O)N(Cc3ccccc3)C2)cc1 (configuration not stated) | -1.36 |
| Cc1nn2c(NCCCN(C)C)c3c(nc2c1-c1ccccc1)CCC3 | -10.7 |
| Cc1nn2c(NCCCN(C)C)c3c(nc2c1-c1ccccc1)CCCC3 | 73.4 |
| CCO/C=C1/C(=O)N(C(C)=O)c2ccccc21 | -5.81 |
| COc1ccc(-c2nnc(-c3cccs3)o2)cc1OC | 60.7 |

| SMILES | inhibition [%] |
| --- | --- |
| Cc1cccc(-c2nnc(-c3ccccc3)o2)c1 | 79.9 |
| Fc1ccc(-c2nnc(-c3ccc(Cl)cc3)o2)cc1 | 72.1 |
| COc1ccc(-c2nnc(-c3ccc(F)cc3)o2)cc1 | 76.7 |
| CN(C)c1ccc(-c2nnc(-c3cccs3)o2)cc1 | 48.7 |
| Cc1ccc(-c2nnc(-c3ccccc3Br)o2)cc1 | 78.7 |
| c1ccc(-c2nnc(-c3ccccc3)o2)cc1 | 66.5 |
| COc1ccccc1-c1nnc(-c2ccc(N3CCOCC3)cc2)o1 | 18.5 |
| Cc1cc(=O)oc2ccc(OC(C)C(=O)O)cc12 (configuration not stated) | -4.21 |
| Cn1cc(C(=O)C(=O)N2CCCC2)c2ccccc21 | -3.83 |
| Cc1nc(N/N=C/c2ccccc2)nc(N(C)c2ccccc2)c1[N+](=O)[O-] | -0.99 |
| CC(=O)Nc1ccc(Nc2nc(C)c([N+](=O)[O-])c(N(C)c3ccccc3)n2)cc1 | 71.5 |
| CC(=O)c1cccc(OCc2cc(C(=O)NCc3nc(C)c(C)s3)no2)c1 | -3.04 |
| COc1ccc(NC(=O)COc2ccc(C(=O)NCc3cccnc3)cc2OC)cc1 | 10.8 |
| O=C(O)c1c2c(nc3ccccc13)-c1ccccc1CC2 | -7.78 |
| O=C(OCC(=O)N1CCN(c2ccccc2)CC1)c1ccc(Cl)nc1 | 60.4 |
| O=C(OCC(=O)N1CCCC1)c1cnc(Cl)c(Cl)c1 | 7.3 |
| O=C(OCC(=O)N1CCCCC1)c1ccc2ccccc2n1 | 50 |
| O=C(OCC(=O)N1CCN(c2ccccc2)CC1)c1ccccn1 | -2.7 |
| Clc1ccc(N2CCN(c3ccnc(Cl)n3)CC2)cc1 | 53 |
| COCCCNC(=O)c1c(N)n(-c2ccc3c(c2)OCO3)c2nc3ccccc3nc12 | -12.5 |
| O=C(NC1CCCCC1)c1cc(-c2ccc(Cl)cc2)on1 | -0.38 |
